Among all 2,300 compounds or so, about 1,200 (52%) were called active. How the calls were made is not given here. So high a share suggests a set chosen from earlier hits. The list shows a part of the results. Where a call stands in place of a potency, no number is given. Potency and affinity values are given separately.
experiment: mammalian cell cytotoxicity, dose response, cytotoxicity control for M. tuberculosis inhibitor project (AID 435019); conditions: cytotoxicity counter-screen; series mostly up to 40 µM;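 further: lower values mean fewer viable cells so more cytotoxicity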

SMILES	outcome
Cc1ccc(Nc2nc(N)nc(CN3CCc4ccccc4C3)n2)cc1	inactive
Cc1ccccc1Nc1nc(N)nc(COC(=O)c2ccc([N+](=O)[O-])o2)n1	inactive
CCOC(=O)CN(C#N)c1nc(N(C)C)nc(N(C)C)n1	inactive
CN(C)N=Nc1nc[nH]c1C(N)=O	inactive
CCNc1nc(NCC)n2c(SC(C(=O)Nc3cc(C)ccc3C)c3ccccc3)nnc2n1 (stereo not given)	inactive
Cn1cc(/C=C2\C(=O)NC(=O)N(c3ccccc3)C2=O)c2ccccc21	inactive
CC(C)(Oc1ccc(Cl)cc1)C(=O)OCC(=O)N1CCN(c2ccccc2)CC1	inactive
CC(C)Cn1c(N2CCN(C(=O)/C=C/c3ccccc3)CC2)nc2ccccc21	inactive
CCN(CC)C(=O)Oc1ccc2c(=O)c(-c3ccc(OC)cc3)coc2c1	inactive
CN(C)C(=O)C1C2NC(=S)N(c3ccc(Cl)cc3)C1(C)Oc1ccc(Cl)cc12 (stereo not given)	inactive
COc1cc(NC(=O)C/C(C)=N/NC(=O)c2ccccn2)c(OC)cc1Cl	inactive
O=c1oc2cc(O)ccc2c2ccccc12	inactive
Cc1ccc(-c2ccc(/C=N/c3ncn[nH]3)o2)cc1Cl	inactive
C=C(C)C1CC=C(C)/C(=N/NC(=O)CNc2ccc(OCC)cc2)C1 (stereo not given)	inactive
O=C(c1ccc(C#Cc2ccccc2)o1)N1CCN(c2ccccn2)CC1	inactive
CCCOC(=O)CSc1nc(N2CCOCC2)c2c(c1C#N)CC(C)(C)OC2	inactive
O=C(Oc1ccc(-c2cn3c(n2)SCC3)cc1)c1ccccc1	inactive
CC(=Nc1ccc(C)c(C)c1)C1=C(O)CSC1=O	inactive
Oc1ccccc1C=NC1=NN(c2cccc(C(F)(F)F)c2)CC1	inactive
O=C(O)c1ccccc1C(=O)NNc1ccc(Cl)cc1Cl	inactive
Cc1nn(C(C)(C)C)c(NC(=O)c2ccc(Cl)cc2Cl)c1Br	inactive
O=C(C[n+]1cc(-c2ccc(Cl)cc2)n2c1CCC2)Nc1nc(-c2ccccc2)cs1	inactive
COc1ccc(N=c2ssnc2Cl)cc1	inactive
O=C(CSc1cccc[n+]1[O-])c1cccs1	inactive

SMILES	outcome
O=C(OCC(=O)N1CCCc2ccccc21)c1ccc(S(=O)(=O)C(F)F)cc1	inactive
CCN(CC)CCN(C(=O)c1ccc(S(=O)(=O)N2CCCC2)cc1)c1nc2cc(C)cc(C)c2s1	inactive
COc1cc(C(=O)N/N=C/c2cc([N+](=O)[O-])cs2)cc(OC)c1OC	inactive
Cc1ccc(CN2CCN(Cc3ccc(-n4cccn4)cc3C)CC2CCO)cc1 (stereo not given)	inactive
COc1ccc(N=C/C=C2/C=C(c3ccccc3)OC(C)(C)O2)cc1	inactive
N#CC(C#N)=C(N)CSc1cccc[n+]1[O-]	inactive
CCOc1ccc(-c2nn3c(-c4ccccc4)nnc3s2)cc1	inactive
CCOc1ccc(N=C(NC#N)SCC(=O)NC2CC2)cc1	inactive
COc1ccc(Cc2nnc(SCC(=O)N(c3ccccc3)C(C)C)n(N)c2=O)cc1	inactive
CC(C)Oc1ccc(NC(=O)Oc2ccccc2)cc1	inactive
CC(c1nc2ccccc2c(=O)[nH]1)N(C)CCOc1ccc(Cl)cc1 (stereo not given)	inactive
CCOC(=O)C1CCN(C(=O)c2ccc3c(c2)NC(=O)/C(=C/c2ccccc2)S3)CC1	inactive
CN(C)c1ccc(CNc2nc(-c3ccccc3)nn2S(C)(=O)=O)cc1	inactive
Nc1ccc(N=Nc2ccccc2)c(N)n1	inactive
C#CCOC(=O)/C(=C/c1ccc(F)cc1)NC(C)=O	inactive
Cc1ccc(C(=O)C[n+]2cc(-c3ccc(C)cc3)n3c2CCCCC3)cc1	inactive
COc1ccc(-n2c(-c3ccc(Cl)cc3)c[n+]3c2CCc2ccccc2-3)cc1	inactive
O=C(CN1CCN(Cc2ccc(Cl)cc2)CC1)N/N=C/C=C/c1ccccc1[N+](=O)[O-]	inactive
O=S(=O)(Nc1ccc2[nH]ncc2c1)c1ccccc1Cl	inactive
CC(C)(C)C1CCc2nc(NC(=O)Cc3cn4ccsc4n3)sc2C1 (stereo not given)	inactive
COC(=O)[C@H](CCSC)NC(=O)N1CCN(c2cccc(C(F)(F)F)c2)CC1	inactive
Cc1cc2c(cc1C)/C(=N/NC(=O)c1ccccn1)CCC2	inactive
O=C(NNC1CC(=O)N(c2ccc(Br)cc2)C1=O)c1ccccn1 (stereo not given)	inactive
Cc1nn(-c2ccccc2)c(Cl)c1C(=O)Nc1nnc(C2CCCCC2)s1	inactive

SMILES	outcome
Cc1nn(-c2ccccc2)c(Cl)c1/C=C/C(=O)c1ccccc1	inactive
Cc1cccc(C)c1OCCCCc1c(C)n[nH]c1C	inactive
COC(=O)CCc1sc(Nc2ccc(Br)cc2)nc1-c1ccc(OC)cc1	inactive
COC(=O)c1cc(-c2cccc(OC)c2)on1	inactive
COc1cccc(NC(=O)CNC(=O)Cn2cnc3sc4c(c3c2=O)CCCC4)c1	inactive
CCNC(=S)NN=C1c2ccccc2-c2ccccc21	inactive
Cn1/c(=N/NC(=O)c2cccc(OC(F)F)c2)sc2ccccc21	inactive
CC(OC(=O)COc1ccc(Nc2ccccc2)cc1)C(=O)N(C)c1ccccc1 (stereo not given)	inactive
C[n+]1c(-c2ccccc2)cc(CCCCc2cc(-c3ccccc3)[n+](C)c(-c3ccccc3)c2)cc1-c1ccccc1	inactive
CC1CC(C)CN(C(=O)C2CCC(CNc3c(N4CCCCC4)c(=O)c3=O)CC2)C1 (stereo not given)	inactive
CCC(C)c1ccc2oc(-c3ccc(NC(=O)c4ncn[nH]4)cc3)nc2c1 (stereo not given)	inactive
CC(/C=C/C=C/c1ccccc1)=N\NC(=O)c1cccnc1	inactive
CCC1CSC(Nc2ccc(C(=O)/C=C/c3cccc(C)c3)cc2)=N1 (stereo not given)	inactive
CCOC(=O)COc1cc([N+](=O)[O-])cc2cccnc12	inactive
O=C(c1ccccc1)c1c[nH]c(C(=O)NNc2ccccc2)c1	inactive
COc1ccc(Cc2nc3ccc(C(=O)NCCCSC)cc3o2)cc1OC	inactive
Cc1ncc(C23CC4CC(CC(C4)C2)C3)[nH]1	inactive
COc1cc(/C=C2\C(=O)NN(c3ccc(C)cc3)C2=O)cc([N+](=O)[O-])c1O	inactive
CC(C)(C)NC(=O)COC(=O)c1cc(Br)ccc1Cl	inactive
Cc1nonc1OCCNCCNc1ccc([N+](=O)[O-])c2cccnc12	inactive
O=C1C(Br)=Cc2cccc3cccc1c23	inactive
C=C[C@]1(C)C[C@@H](OC(=O)CSCCN(CC)CC)[C@]2(C)C(C)CC[C@]3(CCC(=O)[C@H]32)[C@@H](C)[C@@H]1O (stereo not given in full)	inactive
